# From publication PMC7862700, “An all-to-all approach to the identification of sequence-specific readers for epigenetic DNA modifications on cytosine”
# What was measured:
# Assay in all cases: DAPPL (digital affinity profiling via proximity ligation, sequencing); 10 mM Tris-HCl pH 7.5, 50 mM NaCl, 1 mM DTT, 4% glycerol, room temperature, 30 min; GST-TFs on glutathione beads, 16-mer random dsDNA library, 0.1% formaldehyde crosslink after washing; high values mean tight binding
# [1] = molecular target: T1, FLI1 (Homo sapiens, UniProt Q01543 1-452); conditions: protein: recombinant; tags: N-terminal GST; dsDNA, one strand shown
# T1 sequence: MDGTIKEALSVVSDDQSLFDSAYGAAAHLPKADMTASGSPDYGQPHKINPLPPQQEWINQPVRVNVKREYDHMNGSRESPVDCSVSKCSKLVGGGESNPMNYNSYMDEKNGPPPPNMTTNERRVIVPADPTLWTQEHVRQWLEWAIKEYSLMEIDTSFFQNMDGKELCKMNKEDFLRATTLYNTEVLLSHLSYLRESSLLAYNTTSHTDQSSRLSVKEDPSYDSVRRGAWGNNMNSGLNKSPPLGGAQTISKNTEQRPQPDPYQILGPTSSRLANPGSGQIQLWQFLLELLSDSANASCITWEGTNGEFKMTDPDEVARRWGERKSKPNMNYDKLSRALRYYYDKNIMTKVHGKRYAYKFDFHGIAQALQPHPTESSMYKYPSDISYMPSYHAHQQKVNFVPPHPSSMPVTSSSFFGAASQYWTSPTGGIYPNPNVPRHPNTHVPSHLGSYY
# Method in brief: (§1)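 GST fusions of human transcription factors were expressed in yeast and captured with glutathione beads. Once given DNA barcodes and pooled alongside a tag-only sample, they were incubated for 30 min at room temperature with 200 nmole of a random double-stranded 16-mer DNA library in Tris/NaCl/DTT/glycerol buffer, then washed, crosslinked (0.1% formaldehyde), proximity-ligated, PCR-amplified and sequenced on an Illumina NextSeq500. The binding signal of each hexamer is its read frequency for a factor divided by its frequency for the tag-only sample.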
# [2] = molecular target: T2, ELK1 (Homo sapiens, UniProt P19419 1-428); conditions: protein: recombinant; tags: N-terminal GST; dsDNA, one strand shown
# T2 sequence: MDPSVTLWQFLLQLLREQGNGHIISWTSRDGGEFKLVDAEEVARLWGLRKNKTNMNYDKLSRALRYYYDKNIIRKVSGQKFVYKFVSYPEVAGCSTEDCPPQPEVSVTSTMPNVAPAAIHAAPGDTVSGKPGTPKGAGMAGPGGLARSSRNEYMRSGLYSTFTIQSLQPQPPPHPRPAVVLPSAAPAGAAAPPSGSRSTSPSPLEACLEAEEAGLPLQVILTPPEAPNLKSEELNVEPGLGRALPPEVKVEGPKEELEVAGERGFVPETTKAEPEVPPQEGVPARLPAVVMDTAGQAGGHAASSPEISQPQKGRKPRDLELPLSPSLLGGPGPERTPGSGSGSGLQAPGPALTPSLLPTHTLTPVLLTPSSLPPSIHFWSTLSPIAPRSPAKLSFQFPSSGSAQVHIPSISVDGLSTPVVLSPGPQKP
# Method in brief: as §1
# [3] = molecular target: T3, GABPA (Homo sapiens, UniProt Q06546 1-454); conditions: protein: recombinant; tags: N-terminal GST; dsDNA, one strand shown
# T3 sequence: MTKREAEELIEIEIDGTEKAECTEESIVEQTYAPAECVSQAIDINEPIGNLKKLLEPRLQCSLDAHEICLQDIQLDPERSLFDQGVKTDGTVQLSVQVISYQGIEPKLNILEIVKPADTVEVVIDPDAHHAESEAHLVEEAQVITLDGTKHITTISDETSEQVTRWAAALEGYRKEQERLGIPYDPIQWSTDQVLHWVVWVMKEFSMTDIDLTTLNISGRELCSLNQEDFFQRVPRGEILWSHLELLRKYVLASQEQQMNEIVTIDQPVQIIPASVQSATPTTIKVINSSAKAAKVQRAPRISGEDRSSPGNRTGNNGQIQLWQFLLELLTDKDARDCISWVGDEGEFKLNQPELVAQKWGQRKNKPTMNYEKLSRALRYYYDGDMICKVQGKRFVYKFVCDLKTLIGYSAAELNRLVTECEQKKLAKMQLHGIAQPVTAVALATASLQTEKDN
# Method in brief: as §1
# [4] = molecular target: T4, ERG (Homo sapiens, UniProt P11308 1-479); conditions: protein: recombinant; tags: N-terminal GST; dsDNA, one strand shown
# T4 sequence: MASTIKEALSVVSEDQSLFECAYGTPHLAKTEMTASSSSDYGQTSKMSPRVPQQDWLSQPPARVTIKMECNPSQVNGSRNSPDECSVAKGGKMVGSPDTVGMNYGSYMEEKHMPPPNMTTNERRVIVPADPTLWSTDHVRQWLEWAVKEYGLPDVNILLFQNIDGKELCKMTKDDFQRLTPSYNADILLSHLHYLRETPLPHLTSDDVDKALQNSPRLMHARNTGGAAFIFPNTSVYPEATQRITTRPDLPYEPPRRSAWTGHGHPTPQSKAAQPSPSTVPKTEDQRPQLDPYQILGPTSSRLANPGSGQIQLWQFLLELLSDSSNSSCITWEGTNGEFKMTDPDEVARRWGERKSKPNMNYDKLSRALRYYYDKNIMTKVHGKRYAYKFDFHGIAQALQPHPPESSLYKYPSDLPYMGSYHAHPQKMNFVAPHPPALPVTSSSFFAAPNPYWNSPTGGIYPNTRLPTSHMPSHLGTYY
# Method in brief: as §1
# [5] = molecular target: ELF1 (Homo sapiens, UniProt P32519 1-619); conditions: protein: recombinant; tags: N-terminal GST; dsDNA, one strand shown
# Method in brief: as §1
# [6] = molecular target: T5, EHF (Homo sapiens, UniProt Q9NZC4 1-300); conditions: protein: recombinant; tags: N-terminal GST; dsDNA, one strand shown
# T5 sequence: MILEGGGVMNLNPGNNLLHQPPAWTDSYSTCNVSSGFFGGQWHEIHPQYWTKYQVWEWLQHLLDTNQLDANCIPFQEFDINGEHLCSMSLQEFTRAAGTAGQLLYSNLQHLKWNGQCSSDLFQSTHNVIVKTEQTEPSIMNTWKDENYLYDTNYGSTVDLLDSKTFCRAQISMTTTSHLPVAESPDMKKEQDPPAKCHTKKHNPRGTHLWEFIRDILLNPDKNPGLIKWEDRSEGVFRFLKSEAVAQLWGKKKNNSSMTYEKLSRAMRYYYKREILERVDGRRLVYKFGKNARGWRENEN
# Method in brief: as §1
# [7] = molecular target: SPI1 (Homo sapiens, UniProt P17947 1-270); conditions: protein: recombinant; tags: N-terminal GST; dsDNA, one strand shown
# Method in brief: as §1
# [8] = molecular target: SPIB (Homo sapiens, UniProt Q01892 1-262); conditions: protein: recombinant; tags: N-terminal GST; dsDNA, one strand shown
# Method in brief: as §1
# [9] = molecular target: T6, ELK3 (Homo sapiens, UniProt P41970 1-407); conditions: protein: recombinant; tags: N-terminal GST; dsDNA, one strand shown
# T6 sequence: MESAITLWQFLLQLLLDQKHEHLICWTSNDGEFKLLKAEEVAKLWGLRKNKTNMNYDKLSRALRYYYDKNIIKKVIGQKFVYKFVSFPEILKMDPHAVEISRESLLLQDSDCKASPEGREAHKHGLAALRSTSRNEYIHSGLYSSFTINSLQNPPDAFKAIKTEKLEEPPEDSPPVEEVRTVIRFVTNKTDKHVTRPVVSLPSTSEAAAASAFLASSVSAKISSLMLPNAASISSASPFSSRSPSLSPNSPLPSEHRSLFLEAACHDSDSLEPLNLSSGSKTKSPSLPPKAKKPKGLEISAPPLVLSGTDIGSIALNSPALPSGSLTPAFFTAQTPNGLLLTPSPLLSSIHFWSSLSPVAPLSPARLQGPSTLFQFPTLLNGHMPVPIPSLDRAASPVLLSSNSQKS
# Method in brief: as §1
# [10] = molecular target: T7, FEV (Homo sapiens, UniProt Q99581 1-238); conditions: protein: recombinant; tags: N-terminal GST; dsDNA, one strand shown
# T7 sequence: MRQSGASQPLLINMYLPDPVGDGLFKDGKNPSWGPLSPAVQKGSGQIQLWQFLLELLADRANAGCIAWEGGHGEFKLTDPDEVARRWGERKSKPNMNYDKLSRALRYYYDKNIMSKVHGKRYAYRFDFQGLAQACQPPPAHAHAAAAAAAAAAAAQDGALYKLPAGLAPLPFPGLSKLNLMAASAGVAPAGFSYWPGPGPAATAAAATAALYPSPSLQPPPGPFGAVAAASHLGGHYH
# Method in brief: as §1
# [11] = molecular target: ETV5 (Homo sapiens, UniProt P41161 1-510); conditions: protein: recombinant; tags: N-terminal GST; dsDNA, one strand shown
# Method in brief: as §1
# [12] = molecular target: HSF1 (Homo sapiens, UniProt Q00613 1-529); conditions: protein: recombinant; tags: N-terminal GST; chain copies: 3; dsDNA, one strand shown
# Method in brief: as §1
# [13] = molecular target: T8, SPIC (Homo sapiens, UniProt Q8N5J4 1-248); conditions: protein: recombinant; tags: N-terminal GST; dsDNA, one strand shown
# T8 sequence: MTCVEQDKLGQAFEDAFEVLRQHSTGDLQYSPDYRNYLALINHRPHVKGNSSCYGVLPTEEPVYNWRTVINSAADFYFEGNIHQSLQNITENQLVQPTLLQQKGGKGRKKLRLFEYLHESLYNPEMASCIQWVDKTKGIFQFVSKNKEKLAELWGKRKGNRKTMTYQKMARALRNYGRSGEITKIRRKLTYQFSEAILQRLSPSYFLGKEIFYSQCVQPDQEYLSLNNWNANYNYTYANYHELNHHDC
# Method in brief: as §1
# [14] = molecular target: ELF4 (Homo sapiens, UniProt Q99607 1-663); conditions: protein: recombinant; tags: N-terminal GST; dsDNA, one strand shown
# Method in brief: as §1
# [15] = molecular target: T9, ELK4 (Homo sapiens, UniProt P28324-2 1-405); conditions: protein: recombinant; tags: N-terminal GST; dsDNA, one strand shown
# T9 sequence: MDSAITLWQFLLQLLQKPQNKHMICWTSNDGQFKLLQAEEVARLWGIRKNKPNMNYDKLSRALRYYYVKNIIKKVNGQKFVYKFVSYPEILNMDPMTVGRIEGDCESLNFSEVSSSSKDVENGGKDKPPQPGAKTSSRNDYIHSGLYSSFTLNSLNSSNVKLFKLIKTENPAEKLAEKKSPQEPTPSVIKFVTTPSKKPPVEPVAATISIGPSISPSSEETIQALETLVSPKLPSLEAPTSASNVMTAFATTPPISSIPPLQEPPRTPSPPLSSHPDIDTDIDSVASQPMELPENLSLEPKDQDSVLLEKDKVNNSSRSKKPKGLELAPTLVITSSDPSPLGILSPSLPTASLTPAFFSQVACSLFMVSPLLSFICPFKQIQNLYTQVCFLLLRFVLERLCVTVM
# Method in brief: as §1
# [16] = molecular target: T10, ETV2 (Homo sapiens, UniProt O00321 1-342); conditions: protein: recombinant; tags: N-terminal GST; dsDNA, one strand shown
# T10 sequence: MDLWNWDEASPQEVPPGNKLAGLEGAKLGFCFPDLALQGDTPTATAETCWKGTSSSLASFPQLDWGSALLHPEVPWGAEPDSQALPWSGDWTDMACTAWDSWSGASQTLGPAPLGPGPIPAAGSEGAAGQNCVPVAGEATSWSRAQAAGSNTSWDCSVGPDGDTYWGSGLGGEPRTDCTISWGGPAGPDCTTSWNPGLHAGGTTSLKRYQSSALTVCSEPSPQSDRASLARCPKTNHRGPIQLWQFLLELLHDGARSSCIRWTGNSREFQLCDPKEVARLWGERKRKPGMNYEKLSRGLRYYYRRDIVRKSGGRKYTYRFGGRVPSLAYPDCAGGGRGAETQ
# Method in brief: as §1
# [17] = molecular target: T11, ELF3 (Homo sapiens, UniProt P78545 1-371); conditions: protein: recombinant; tags: N-terminal GST; dsDNA, one strand shown
# T11 sequence: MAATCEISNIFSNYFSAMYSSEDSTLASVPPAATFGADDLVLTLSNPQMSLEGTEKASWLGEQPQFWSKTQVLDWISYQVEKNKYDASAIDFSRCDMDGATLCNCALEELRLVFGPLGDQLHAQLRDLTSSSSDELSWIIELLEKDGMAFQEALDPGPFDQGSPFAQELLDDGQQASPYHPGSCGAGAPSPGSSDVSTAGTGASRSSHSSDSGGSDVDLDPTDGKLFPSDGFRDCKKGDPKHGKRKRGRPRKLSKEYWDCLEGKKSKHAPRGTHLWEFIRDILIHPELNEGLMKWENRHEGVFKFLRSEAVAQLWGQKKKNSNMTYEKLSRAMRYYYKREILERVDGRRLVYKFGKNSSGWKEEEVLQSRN
# Method in brief: as §1
# [18] = molecular target: CRX (Homo sapiens, UniProt O43186 1-299); conditions: protein: recombinant; tags: N-terminal GST; dsDNA, one strand shown
# Method in brief: as §1
# [19] = molecular target: ETV1 (Homo sapiens, UniProt P50549 1-477); conditions: protein: recombinant; tags: N-terminal GST; dsDNA, one strand shown
# Method in brief: as §1
# SPIB, sequence (Q01892 whole entry): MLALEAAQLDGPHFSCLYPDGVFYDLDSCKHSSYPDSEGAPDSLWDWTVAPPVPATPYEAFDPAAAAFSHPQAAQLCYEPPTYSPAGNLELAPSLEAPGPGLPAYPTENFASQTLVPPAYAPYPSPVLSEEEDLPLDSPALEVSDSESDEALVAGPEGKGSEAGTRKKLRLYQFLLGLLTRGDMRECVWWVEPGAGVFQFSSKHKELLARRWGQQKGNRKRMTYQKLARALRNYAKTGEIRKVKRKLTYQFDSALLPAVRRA
# HSF1, sequence (Q00613 whole entry): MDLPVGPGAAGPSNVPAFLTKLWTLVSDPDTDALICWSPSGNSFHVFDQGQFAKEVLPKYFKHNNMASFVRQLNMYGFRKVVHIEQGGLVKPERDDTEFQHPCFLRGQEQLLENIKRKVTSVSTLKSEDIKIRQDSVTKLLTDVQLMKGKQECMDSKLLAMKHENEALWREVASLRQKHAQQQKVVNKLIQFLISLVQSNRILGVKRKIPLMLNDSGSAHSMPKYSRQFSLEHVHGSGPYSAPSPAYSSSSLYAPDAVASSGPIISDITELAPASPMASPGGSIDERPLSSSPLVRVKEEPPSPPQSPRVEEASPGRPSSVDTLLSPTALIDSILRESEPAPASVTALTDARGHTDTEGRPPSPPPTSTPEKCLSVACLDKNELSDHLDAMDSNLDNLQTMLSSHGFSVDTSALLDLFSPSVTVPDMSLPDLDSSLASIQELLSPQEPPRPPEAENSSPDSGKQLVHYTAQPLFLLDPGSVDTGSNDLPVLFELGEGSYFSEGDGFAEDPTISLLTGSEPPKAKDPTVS
# CRX, sequence (O43186 whole entry): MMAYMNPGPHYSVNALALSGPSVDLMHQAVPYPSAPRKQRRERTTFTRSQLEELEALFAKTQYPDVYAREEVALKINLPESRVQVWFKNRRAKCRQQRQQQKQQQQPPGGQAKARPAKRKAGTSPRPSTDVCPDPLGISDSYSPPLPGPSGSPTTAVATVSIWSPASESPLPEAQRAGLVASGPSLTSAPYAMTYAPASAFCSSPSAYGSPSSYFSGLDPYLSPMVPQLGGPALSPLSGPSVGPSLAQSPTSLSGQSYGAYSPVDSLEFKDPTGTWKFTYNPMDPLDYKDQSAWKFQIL
# ETV1, sequence (P50549 whole entry): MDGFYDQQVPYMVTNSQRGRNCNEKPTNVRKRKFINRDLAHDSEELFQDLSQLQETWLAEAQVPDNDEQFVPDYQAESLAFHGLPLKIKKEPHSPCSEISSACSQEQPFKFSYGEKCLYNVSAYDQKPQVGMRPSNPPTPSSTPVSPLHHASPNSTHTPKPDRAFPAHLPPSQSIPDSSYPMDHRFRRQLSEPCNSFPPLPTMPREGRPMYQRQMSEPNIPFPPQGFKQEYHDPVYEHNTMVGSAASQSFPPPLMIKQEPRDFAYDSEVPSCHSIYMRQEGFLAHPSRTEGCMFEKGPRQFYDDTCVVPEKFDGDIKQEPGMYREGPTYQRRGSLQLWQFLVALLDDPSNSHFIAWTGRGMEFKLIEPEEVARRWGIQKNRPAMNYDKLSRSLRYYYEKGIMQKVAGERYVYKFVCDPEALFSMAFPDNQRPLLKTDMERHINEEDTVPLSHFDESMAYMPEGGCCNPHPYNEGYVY
# ELF1, sequence (P32519 whole entry): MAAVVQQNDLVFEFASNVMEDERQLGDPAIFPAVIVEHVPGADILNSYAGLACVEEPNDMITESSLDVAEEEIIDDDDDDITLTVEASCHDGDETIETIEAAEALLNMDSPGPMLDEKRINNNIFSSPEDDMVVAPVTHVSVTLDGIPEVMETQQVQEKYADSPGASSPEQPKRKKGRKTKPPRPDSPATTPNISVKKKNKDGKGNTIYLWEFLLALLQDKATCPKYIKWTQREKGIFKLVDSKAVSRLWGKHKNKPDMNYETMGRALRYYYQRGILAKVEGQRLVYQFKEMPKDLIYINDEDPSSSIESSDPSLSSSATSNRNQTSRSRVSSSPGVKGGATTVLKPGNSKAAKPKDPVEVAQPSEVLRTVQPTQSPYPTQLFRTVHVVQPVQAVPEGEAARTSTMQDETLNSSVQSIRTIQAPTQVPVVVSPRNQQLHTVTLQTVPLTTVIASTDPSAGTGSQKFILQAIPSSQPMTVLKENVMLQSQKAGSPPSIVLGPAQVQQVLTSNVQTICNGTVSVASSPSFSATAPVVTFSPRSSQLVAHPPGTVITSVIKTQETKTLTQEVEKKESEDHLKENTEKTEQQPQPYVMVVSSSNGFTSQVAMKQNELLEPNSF
# ELF4, sequence (Q99607 whole entry): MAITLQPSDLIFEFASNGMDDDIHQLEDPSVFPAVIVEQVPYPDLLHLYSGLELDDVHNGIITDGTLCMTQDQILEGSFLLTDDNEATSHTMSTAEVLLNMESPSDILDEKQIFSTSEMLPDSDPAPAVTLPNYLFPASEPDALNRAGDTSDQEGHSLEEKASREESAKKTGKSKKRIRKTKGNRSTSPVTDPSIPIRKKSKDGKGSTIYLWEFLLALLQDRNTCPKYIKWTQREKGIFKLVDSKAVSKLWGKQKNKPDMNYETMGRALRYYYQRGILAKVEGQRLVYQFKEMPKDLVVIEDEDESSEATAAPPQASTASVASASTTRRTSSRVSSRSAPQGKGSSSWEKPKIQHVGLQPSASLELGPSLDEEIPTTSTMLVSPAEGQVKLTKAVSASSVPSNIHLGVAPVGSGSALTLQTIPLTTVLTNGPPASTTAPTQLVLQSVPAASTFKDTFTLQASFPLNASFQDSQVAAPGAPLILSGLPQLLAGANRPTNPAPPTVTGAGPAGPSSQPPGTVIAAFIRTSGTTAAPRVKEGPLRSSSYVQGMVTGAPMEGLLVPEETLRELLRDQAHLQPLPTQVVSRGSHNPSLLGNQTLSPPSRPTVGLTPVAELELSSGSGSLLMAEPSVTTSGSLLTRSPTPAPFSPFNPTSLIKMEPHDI
# ETV5, sequence (P41161 whole entry): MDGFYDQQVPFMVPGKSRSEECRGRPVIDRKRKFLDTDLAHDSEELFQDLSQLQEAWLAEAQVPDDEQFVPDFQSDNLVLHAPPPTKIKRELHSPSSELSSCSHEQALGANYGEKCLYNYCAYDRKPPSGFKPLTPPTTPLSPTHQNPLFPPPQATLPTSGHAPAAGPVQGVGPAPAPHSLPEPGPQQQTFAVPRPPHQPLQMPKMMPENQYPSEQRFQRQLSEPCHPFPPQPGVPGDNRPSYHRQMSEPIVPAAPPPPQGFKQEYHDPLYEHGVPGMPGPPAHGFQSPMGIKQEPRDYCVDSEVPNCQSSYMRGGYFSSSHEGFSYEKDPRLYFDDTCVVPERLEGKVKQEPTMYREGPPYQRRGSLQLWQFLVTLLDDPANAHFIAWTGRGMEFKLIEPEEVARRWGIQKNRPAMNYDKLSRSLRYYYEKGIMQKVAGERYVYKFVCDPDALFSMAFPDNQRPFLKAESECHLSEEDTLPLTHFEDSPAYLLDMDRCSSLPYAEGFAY
sequence,measurement,setting,value
CTATAT,binding signal,[1],"1.38 fold enrichment (6-mer frequency, TF over GST control)"
same,binding signal,[2],"1.42 fold enrichment (6-mer frequency, TF over GST control)"
same,binding signal,[3],"1.35 fold enrichment (6-mer frequency, TF over GST control)"
same,binding signal,[4],"1.34 fold enrichment (6-mer frequency, TF over GST control)"
same,binding signal,[5],"1.5 fold enrichment (6-mer frequency, TF over GST control)"
same,binding signal,[6],"1.42 fold enrichment (6-mer frequency, TF over GST control)"
same,binding signal,[7],"1.32 fold enrichment (6-mer frequency, TF over GST control)"
same,binding signal,[8],"1.47 fold enrichment (6-mer frequency, TF over GST control)"
same,binding signal,[9],"1.47 fold enrichment (6-mer frequency, TF over GST control)"
same,binding signal,[10],"1.44 fold enrichment (6-mer frequency, TF over GST control)"
same,binding signal,[11],"1.41 fold enrichment (6-mer frequency, TF over GST control)"
same,binding signal,[12],"1.23 fold enrichment (6-mer frequency, TF over GST control)"
same,binding signal,[13],"1.47 fold enrichment (6-mer frequency, TF over GST control)"
same,binding signal,[14],"1.41 fold enrichment (6-mer frequency, TF over GST control)"
same,binding signal,[15],"1.71 fold enrichment (6-mer frequency, TF over GST control)"
same,binding signal,[16],"1.22 fold enrichment (6-mer frequency, TF over GST control)"
same,binding signal,[17],"1.33 fold enrichment (6-mer frequency, TF over GST control)"
same,binding signal,[18],"1.3 fold enrichment (6-mer frequency, TF over GST control)"
same,binding signal,[19],"1.39 fold enrichment (6-mer frequency, TF over GST control)"
